Assay outcomes as filed in PubChem.
Casp1 inh: blocks human caspase-1 allosterically or competitively; P29466; Caspase-1 enzyme, Ac-WEHD-AFC fluorogenic rate; Potency, µM (titrated, usually from 57.5 µM), for inactives: at the highest dose activity change, negative = inhibition, actives largely listed as inhibitors; hit rate 0.03% among 75,000; AID 900;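 note: plate controls were vehicle for no effect and no substrate for full effect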
15-hLO inh: 15-hLO (ALOX15) enzyme inhibition | P16050 | hit rate 1.4% among 74,000 | purified 15hLO-1, xylenol orange hydroperoxide absorbance | Potency, µM (doses to about 57.1 µM), for inactives: at the highest dose activity change, negative = inhibition, most hits filed as inhibitors; note: % is set by controls: 0 for no effect and ±100 for the full control effect; nearly all actives have a fitted effect of over 55% in size
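Quantitative HTS in 25 mM Hepes pH 7.5 containing 0.01% Triton X-100: human 15hLO-1 at 40 nM, arachidonic acid at 50 uM, 6 min turnover. Product quantified via ferrous oxidation/xylenol orange, 573:405 nm absorbance ratio.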
TSHR ag: agonists of human thyroid stimulating hormone receptor | Potency, µM (top dose mostly 57.1 µM), for inactives: at the highest dose activation, hits mostly activators | HEK293-CNG-TSHR cells (CNG channel as cAMP sensor), membrane potential dye, cAMP | hit rate 0.48% among 73,000 | AID 926; active = well fitted activation curve with a large enough effect in the main read-out, with a control signal flat, not every such curve was filed as active; inconclusive = small, poorly fitted or top-dose-only effect, or a change in a side signal; inactive = no such curve, though single readings can be large or run the other way; % of control where 0% means no effect;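 note: the control signal comes from parental cells without the receptor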
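HEK 293 cells stably expressing TSHR and a modified CNG channel, with CNG-only parental cells as counterscreen, were preloaded 60 min at room temperature with membrane potential dye containing 100 uM RO 20-1724. Compound exposure was 30 min, and depolarization was read as fluorescence at 590 nm.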
Casp7 inh: allosteric or competitive inhibitors of human caspase-7. recombinant caspase-7, Ac-DEVD-AFC fluorescence rate. hit rate 0.02% among 75,000. AID 889. P55210. Potency, µM (highest dose often 57.5 µM), without a hit: top-dose activity change, negative = inhibition, most hits filed as inhibitors; active = well fitted inhibition curve with a large enough effect in the main read-out, with a control signal flat, not every such curve was filed as active; inconclusive = small, poorly fitted or top-dose-only effect, or a change in a side signal; note: % of control where 0% means no effect
15-hLO-2 inh: 15-hLO-2 (ALOX15B) enzyme inhibition. purified 15hLO-2, xylenol orange hydroperoxide absorbance. Potency, µM (doses to about 57.1 µM), without a hit: at the highest dose activity change, negative = inhibition, hits mostly inhibitors. hit rate 0.56% among 110,000. AID 881; note: % is set by controls: 0 for no effect and ±100 for the full control effect; nearly all actives have a fitted effect of over 60% in size
Target sequence (O15296 whole entry, looked up): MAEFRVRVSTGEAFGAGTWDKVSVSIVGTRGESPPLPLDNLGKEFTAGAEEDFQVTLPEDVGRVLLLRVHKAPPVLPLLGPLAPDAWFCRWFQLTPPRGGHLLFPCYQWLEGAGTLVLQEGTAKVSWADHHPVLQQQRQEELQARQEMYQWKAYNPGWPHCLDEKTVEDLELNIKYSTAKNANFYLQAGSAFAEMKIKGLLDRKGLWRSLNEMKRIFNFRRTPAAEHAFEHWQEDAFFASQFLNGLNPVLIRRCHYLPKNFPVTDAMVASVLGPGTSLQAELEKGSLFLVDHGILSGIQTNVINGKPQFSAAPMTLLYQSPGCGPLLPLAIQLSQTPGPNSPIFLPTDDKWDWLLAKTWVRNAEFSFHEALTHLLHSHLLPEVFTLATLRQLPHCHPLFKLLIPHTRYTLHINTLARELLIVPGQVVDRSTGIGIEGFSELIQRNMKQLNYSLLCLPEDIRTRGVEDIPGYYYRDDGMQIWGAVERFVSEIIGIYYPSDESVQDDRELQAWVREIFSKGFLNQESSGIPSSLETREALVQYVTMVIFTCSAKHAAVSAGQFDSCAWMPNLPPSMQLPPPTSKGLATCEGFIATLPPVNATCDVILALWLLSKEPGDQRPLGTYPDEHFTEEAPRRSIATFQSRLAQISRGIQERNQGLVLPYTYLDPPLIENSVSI
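Enzyme 50 nM, AA 45 uM, 25 mM Hepes pH 7.5 + 0.01% Triton X-100; cpd preinc 15 min RT, rxn 90 min RT; stop/detect with 200 uM XO + 300 uM Fe(II) in 50 mM H2SO4, 30 min; A573/A405.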
HEK293 cAMP cs: raises cAMP in parental HEK293 cells, TSHR agonist counter-screen; AID 938; Potency, µM (series often up to 57.1 µM), without a hit: at the top dose activation, most hits filed as activators; hit rate 2.5% among 73,000; parental HEK293 CNG cAMP sensor, membrane potential fluorescence; note: % of control where 0% means no effect; nearly all actives have a fitted effect of over 55% in size
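Parental HEK 293 cells stably expressing a modified CNG channel (no TSHR) report cAMP rise as membrane depolarization. Membrane potential dye with 100 uM RO 20-1724 was loaded for 60 min at room temperature, then compound added for 30 min; fluorescence read at 590 nm.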
* = called active by the depositor; [ ] = remark or other dose. A selection: hits, their analogues and other compounds. The true share with any hit is near 3%. Unless noted, calls come from the whole dose curve; as a rule, active = well fitted curve in the direction sought with a large enough effect; inconclusive = small, poorly fitted or top-dose-only effect, or another doubt; inactive = no such curve, though single readings can be large; an effect the other way counts as inactive or inconclusive. Potency is the fitted concentration of half-maximal effect.

Screening CCOn1c(=O)c(=O)n(OCc2ccccc2)c2ccccc21 returned Casp1 inh -0.6%, 15-hLO inh -1.8%[11.4 µM], TSHR ag 3.16µM*, Casp7 inh 1.2%, 15-hLO-2 inh 3.2% and HEK293 cAMP cs 4.0%[11.4 µM].
CC(Oc1ccc(Br)cc1)C(=O)N1CCc2ccccc21 (stereo not drawn) was read as Casp1 inh -1.0%, 15-hLO inh -21.1%, TSHR ag inconclusive, Casp7 inh -1.9% and HEK293 cAMP cs 25.1µM*.
For c1ccc(N2CCN(c3ncnc4c3oc3ccccc34)CC2)cc1 the results were Casp1 inh -8.2%, 15-hLO inh 6.8%, TSHR ag inconclusive, Casp7 inh -9.8%, 15-hLO-2 inh 39.0% and HEK293 cAMP cs 20µM*.
O=C(c1cccc(F)c1)N1C2C=CC(C2)C1(C(F)(F)F)C(F)(F)F (stereo not drawn) was read as Casp1 inh 0.0%, 15-hLO inh -2.2%, TSHR ag 25.1µM*, Casp7 inh -1.4%, 15-hLO-2 inh -6.1% and HEK293 cAMP cs 23.2%.
`CCCCOCCCNC(=O)Cc1cccs1` gave Casp1 inh -2.1%, 15-hLO inh 1.5%[11.4 µM], TSHR ag inconclusive, Casp7 inh -1.2%, 15-hLO-2 inh -4.3% and HEK293 cAMP cs 1.58µM*.
`NC(=O)NCC(N)C(=O)O` (stereo not drawn) gave Casp1 inh -0.3%, 15-hLO inh -4.5%, Casp7 inh -0.4% and 15-hLO-2 inh -7.4%.
CCc1cc2ccccc2nc1SCC(=O)Nc1cc(C)on1 was read as Casp1 inh 0.3%, 15-hLO inh -1.6%, TSHR ag inconclusive, Casp7 inh -0.3%, 15-hLO-2 inh -4.3% and HEK293 cAMP cs 25.1µM*.
N/N=C1/c2ccccc2N[C@H]1OC(=O)Nc1cccc(Cl)c1 was read as Casp1 inh 7.3%[11.5 µM], 15-hLO inh -7.3%[11.4 µM], TSHR ag -11.1%[11.4 µM], Casp7 inh 2.8%[11.5 µM], 15-hLO-2 inh -3.1%[11.4 µM] and HEK293 cAMP cs -6.2%[11.4 µM].
Screening Cc1onc(-c2ccccc2)c1-c1nc2ccccc2c(=O)o1 returned 15-hLO-2 inh -0.3%.
`Cn1c(=O)c(-c2ccccc2)nc2cncnc21` gave Casp1 inh -6.3%, 15-hLO inh 11.1%, TSHR ag inconclusive, Casp7 inh -10.6%, 15-hLO-2 inh -8.4% and HEK293 cAMP cs 3.98µM*.
For Cc1ccc(O)c(-c2cc(C(F)(F)C(F)F)[nH]n2)c1 the results were Casp1 inh 2.8%, 15-hLO inh inconclusive, TSHR ag -23.1%, Casp7 inh -1.0%, 15-hLO-2 inh -7.6% and HEK293 cAMP cs -1.4%.
O=C(O)c1cccc(Cl)c1Cl was read as Casp1 inh 0.9%, 15-hLO inh -2.6%, TSHR ag inconclusive, Casp7 inh 1.9%, 15-hLO-2 inh -4.3% and HEK293 cAMP cs -9.3%.
O=C(O)C1=C/C(=C(/c2ccccc2)c2cc(C(=O)O)c(O)c3ccccc23)c2ccccc2C1=O was read as Casp1 inh 3.1%[11.5 µM], 15-hLO inh 5.1%[11.4 µM], TSHR ag -0.4%[11.4 µM], Casp7 inh -2.3%[11.5 µM], 15-hLO-2 inh 0.7%[11.4 µM] and HEK293 cAMP cs 0.4%[11.4 µM].
For O=c1c(-c2cccs2)nc2cncnc2n1-c1ccccc1 the results were 15-hLO inh 5.9%, TSHR ag inconclusive, Casp7 inh inconclusive, 15-hLO-2 inh -13.3% and HEK293 cAMP cs 25.1µM*.
Cc1ccc(/C=C2\SC(=S)N(CC(=O)Nc3ncc(Cc4ccccc4Cl)s3)C2=O)cc1 was read as 15-hLO-2 inh 12.6µM*.
`CCc1c2c(nc3c(C(C)C)cccc13)-c1cccc(=O)n1C2` gave Casp1 inh -14.1%, TSHR ag inconclusive, Casp7 inh -22.5%, 15-hLO-2 inh -9.3% and HEK293 cAMP cs 25.1µM*.
For COc1ccc(S(=O)(=O)N2CCCCCC2)cc1C(=O)OCc1c(C)noc1C the results were Casp1 inh 0.2%, 15-hLO inh -0.4%, TSHR ag 10.5%, Casp7 inh -2.0%, 15-hLO-2 inh -3.7% and HEK293 cAMP cs 4.9%.
Screening COc1cc(=O)n(C)c2c(OC[C@@H](O)C(C)(C)O)cccc12 returned Casp1 inh -2.3%[25.7 µM], 15-hLO inh 14.3%[25.6 µM], TSHR ag inconclusive, Casp7 inh 1.2%[25.7 µM], 15-hLO-2 inh 2.9%[25.6 µM] and HEK293 cAMP cs inconclusive.
